# Hit rate of the full screen: of about 69,000 compounds, about 1,000 (1.4%) showed an effect of 50% or more. The entries come from a sample that favours strong results as a whole.
# Tested on: Leishmania donovani
# Test: Leishmania intramacrophage assay
# Type: functional, organism-based
# Design: scale not given: in the data most compounds retested in dose-response had high values
smiles,measurement,setting,value
CCCc1nc(CN(CC)C(=O)c2ccc3ncsc3c2)no1,Percent Effect,"30.3 µM, […]",-29.17%
COc1ccc(-c2nccn2CC(O)CN2CCCC2)c(F)c1 (stereo not drawn),Percent Effect,"30.3 µM, […]",5.05%
COc1ccc2cnn(CC(=O)NC3CCCCC3)c(=O)c2c1OC,Percent Effect,"30.3 µM, […]",14.43%
CNS(=O)(=O)CCn1cc(-c2ccc(OC)c(OC)c2)nn1,Percent Effect,"30.3 µM, […]",27.44%
CCn1cc2c(n1)C(COC)CN(C(=O)COc1ccccc1C)C2 (stereo not drawn),Percent Effect,"30 µM, 30.03 µM",-0.4533%
CC(C)c1ncncc1C(=O)N1CCN(Cc2ccccn2)CC1,Percent Effect,30 µM,24.52%
NC(=O)c1cccc(OCC(=O)NS(=O)(=O)c2ccc3c(c2)CCC3)c1,Percent Effect,30 µM,8.199%
Cc1nn(C)c(N2CCOCC2)c1CNC1COc2ccccc2C1 (stereo not drawn),Percent Effect,30 µM,6.69%
CC(=O)NCCCc1ncnn1-c1cccc(Cl)c1,Percent Effect,"30.3 µM, […]",-4.184%
O=C(NCC(=O)N1CCCc2ccccc21)c1c(O)cc(F)cc1F,Percent Effect,30 µM,16.08%
O=C(NCCC(=O)N1CCCc2ccccc21)c1c(F)cccc1F,Percent Effect,30 µM,15.29%
O=C(NCCC(=O)N1CCCc2ccccc21)c1c(O)cc(F)cc1F,Percent Effect,"30 µM, 30.03 µM",50.32%
Cc1ccc(CN2C[C@@H]3[C@@H](C(=O)NCC(C)C)CCS(=O)(=O)[C@@H]3C2)cc1.O=C(O)C(F)(F)F,Percent Effect,"30.3 µM, […]",-6.029%
CCc1nnc(SCC(=O)Nc2cc(C(C)(C)C)nn2C)[nH]1,Percent Effect,"30.3 µM, […]",21.82%
CCc1cc(NCC(N)=O)nc(N2CCCCC2)n1,Percent Effect,"30.3 µM, […]",21.93%
CCc1cc(NC2CCN(CC(N)=O)CC2)nc(N2CCCCC2)n1,Percent Effect,"30.3 µM, […]",55.44%
CCc1cc(NC2CCS(=O)(=O)CC2)nc(N2CCCCC2)n1,Percent Effect,"30.3 µM, […]",-6.887%
CCc1ccsc1C(=O)N1CCS(=O)(=O)CC1,Percent Effect,"30.3 µM, […]",9.315%
COC(=O)c1sccc1CN1CCN(C(=O)c2ccc(C)o2)CC1,Percent Effect,"30.3 µM, […]",23.22%
CCc1ccsc1C(=O)N1CCN(C(=O)c2ccc(C)o2)CC1,Percent Effect,"30.3 µM, […]",56.23%
O=C(c1ccc2[nH]c(=O)[nH]c2c1)N1CCC(Nc2cccnn2)CC1,Percent Effect,30 µM,-0.4678%
Oc1ccc(Br)c(CNc2cccc(-c3nnc[nH]3)c2)c1,Percent Effect,"30.3 µM, […]",51.72%
Oc1c(F)cc(CNc2cccc(-c3nnc[nH]3)c2)cc1F,Percent Effect,"30.3 µM, […]",16.51%
c1cc(NCc2ccsc2)cc(-c2nnc[nH]2)c1,Percent Effect,"30.3 µM, […]",34.15%
CN(CCO)C(=O)Nc1ccn(-c2cccc(C(F)(F)F)c2)n1,Percent Effect,"30.3 µM, […]",13.55%
Cc1nc2n(n1)CC(NCc1csc(-c3ccsc3)n1)CC2 (stereo not drawn),Percent Effect,30 µM,1.329%
O=C(NC[C@H]1OC[C@@H](NC2COC2)[C@@H]1O)c1cccs1,Percent Effect,"30.3 µM, […]",17.79%
Cc1ccc2c(c1)C(=O)NCC1(CCN(C(=O)c3ccnn3C)CC1)O2,Percent Effect,"30.3 µM, […]",23.56%
Cc1ccc2c(c1)C(=O)NCC1(CCN(C(=O)c3ccccn3)CC1)O2,Percent Effect,"30.3 µM, […]",39.06%
Cc1ccc2c(c1)C(=O)NCC1(CCN(C(=O)c3cc(C)no3)CC1)O2,Percent Effect,"30.3 µM, […]",77.82%
Cc1cccc(C)c1OC1CN(C(=O)C2CC(=O)N(C(C)(C)C)C2)C1 (stereo not drawn),Percent Effect,"30.3 µM, […]",48.27%
CN1C(=O)C(c2ccccc2)CC12CCN(CCN)CC2 (stereo not drawn),Percent Effect,"30.3 µM, […]",16.5%
CCc1cc(NCCCOC2CCCC2)ncn1,Percent Effect,"30.3 µM, […]",51.18%
CCc1cc(NCCCOC2CCN(C)CC2)ncn1,Percent Effect,"30.3 µM, […]",-6.301%
CCc1cc(NCCCN(C)C2CCCC2)ncn1,Percent Effect,"30.3 µM, […]",22.72%
Cn1ccc(CN2CCC3(CCCN3CC3CC3)CC2)n1.O=C(O)C(F)(F)F.O=C(O)C(F)(F)F,Percent Effect,"30.3 µM, […]",41.38%
O=C(CC1CN(Cc2ccccc2)CCO1)NC1CCSCC1 (stereo not drawn),Percent Effect,"30.3 µM, […]",18.94%
Cc1ccc(CC(=O)N(C)CC2(O)CCN(c3ccccn3)C2)s1 (stereo not drawn),Percent Effect,"30 µM, 30.03 µM",24.75%
CC(=O)c1cnc(NCCN2CCCC(c3ccccc3)C2)nc1C (stereo not drawn),Percent Effect,"30.3 µM, […]",-39.73%
O=C(C1CCCOC1)N1CCN(CC(F)(F)F)c2ccccc21 (stereo not drawn),Percent Effect,"30.3 µM, […]",-20.84%
O=C(C1COCCO1)N1CCN(CC(F)(F)F)c2ccccc21 (stereo not drawn),Percent Effect,"30.3 µM, […]",56.8%
O=C(C1CCOC1)N1CCN(CC(F)(F)F)c2ccccc21 (stereo not drawn),Percent Effect,"30.3 µM, […]",25.18%
CC(C)Cc1cc(CN2C[C@H]3CC[C@@H]2CN(Cc2cscn2)C3)n[nH]1,Percent Effect,"30.3 µM, […]",2.738%
CC(C)(C)c1cc(CN2C[C@H]3CC[C@@H]2CN(Cc2cscn2)C3)n[nH]1,Percent Effect,"30.3 µM, […]",99.99%
CC(C)(C)c1cc(CN2C[C@@H]3CC[C@H](C2)N(Cc2ccccn2)C3)n[nH]1,Percent Effect,"30.3 µM, […]",9.516%
CCCc1n[nH]c(C2CN(C(=O)c3ccco3)CCO2)n1 (stereo not drawn),Percent Effect,"30 µM, 30.03 µM",22.5%
Cc1nc2c(c(NCCCN3CCOCC3)n1)CCN(C)C2,Percent Effect,"30.3 µM, […]",22.12%
Cc1nc2c(c(NCCN3CCOCC3)n1)CCN(C)C2,Percent Effect,"30.3 µM, […]",32.47%
CCN(CC)CCCNc1nc(C)nc2c1CCN(C)C2.O=C(O)CC(O)(CC(=O)O)C(=O)O,Percent Effect,"30.3 µM, […]",53.93%
Cc1nccc([C@H]2C[C@@H]3CCN(C(=O)c4c(C)noc4C)C[C@H]3O2)n1,Percent Effect,"30.3 µM, […]",16.88%
Cc1ccccc1OCCSc1nnc(CC2CCS(=O)(=O)C2)n1C (stereo not drawn),Percent Effect,"30.3 µM, […]",22.12%
COCc1cc(N2CCOC(c3ccc(F)cc3)C2)ncn1 (stereo not drawn),Percent Effect,"30.3 µM, […]",-18.01%
COCc1cc(N2CCOC(c3ccc(Cl)cc3)C2)ncn1 (stereo not drawn),Percent Effect,"30.3 µM, […]",15.44%
COCc1cc(N2CCOC(c3ccc(Cl)c(Cl)c3)C2)ncn1 (stereo not drawn),Percent Effect,"30.3 µM, […]",54.26%
CCCOC1CCCN(Cc2nc(-c3ccc(F)cc3F)oc2C)C1 (stereo not drawn),Percent Effect,"30.3 µM, […]",-16.44%
COCc1ncn(Cc2nc(-c3ccc(OC)cc3F)oc2C)n1,Percent Effect,"30.3 µM, […]",-35.79%
COc1ccc(-c2nc(CN3CCCC(OC)C3)c(C)o2)c(F)c1 (stereo not drawn),Percent Effect,"30.3 µM, […]",76%
COc1cccc(CN(C(=O)Nc2nncs2)C2CCC(O)CC2)c1 (stereo not drawn),Percent Effect,"30.3 µM, […]",1.528%
O=C1NC2(CCN(C(=O)c3ccnnc3)CC2)CC1c1ccccc1 (stereo not drawn),Percent Effect,"30.3 µM, […]",21.04%
CC(=O)c1ccccc1-c1nc(CC2CCN(C)CC2)no1,Percent Effect,"30.3 µM, […]",87.64%
COC(=O)c1cccc(-c2nc(CC3CCN(C)CC3)no2)c1,Percent Effect,"30.3 µM, […]",10.91%
CN1CCC(Cc2noc(-c3cccc4c3OCC4)n2)CC1,Percent Effect,"30.3 µM, […]",31.67%
CCCN1CCC(Cc2noc(-c3cccnc3OC)n2)CC1,Percent Effect,"30.3 µM, […]",57.42%
CCCN1CCC(Cc2noc(-c3ncccc3C)n2)CC1,Percent Effect,"30.3 µM, […]",17.75%
CCCN1CCC(Cc2noc(-c3cc4cccnc4nc3C)n2)CC1,Percent Effect,"30.3 µM, […]",32.81%
CSCc1noc(CNC(=O)C2CCN(C3CCCCC3)CC2)n1,Percent Effect,"30.3 µM, […]",24%
Cc1noc(C)c1CN(C)c1ncnc2ccccc12,Percent Effect,"30.3 µM, […]",12.67%
CC(Cn1cc(Br)cn1)C(=O)Nc1ccc(Cl)cn1 (stereo not drawn),Percent Effect,"30.3 µM, […]",-88.88%
CC(C)c1nc(C2CCCN(C(=O)CCn3cncn3)C2)no1 (stereo not drawn),Percent Effect,30 µM,13.68%
O=C(Cc1ccc(F)cc1)NCCNc1cc(N2CCCC2)ncn1,Percent Effect,"30.3 µM, […]",-9.653%
CCN1CC(COC(=O)c2cc(Br)ccc2F)CC1=O (stereo not drawn),Percent Effect,"30.3 µM, […]",-7.569%
CCN1CC(COC(=O)c2ccc(Br)cc2F)CC1=O (stereo not drawn),Percent Effect,"30.3 µM, […]",87.43%
CCN1CC(COC(=O)c2ccc(N(C)C)cc2F)CC1=O (stereo not drawn),Percent Effect,"30.3 µM, […]",23.8%
COc1ccccc1CC(=O)N1CCCC1Cn1nc(C)cc1C (stereo not drawn),Percent Effect,"30.3 µM, […]",13.95%
O=C1O[C@@H]2CN(Cc3cccc(O)c3)C[C@@H]2N1CCCN1CCOCC1,Percent Effect,"30.3 µM, […]",8.802%
CCOc1ccc(Cl)c(C(=O)NC)n1,Percent Effect,30 µM,10.53%
O[C@@H]1C[C@@H](c2nc(-c3ccccc3)no2)N(CC2CCCCC2)C1,Percent Effect,"30.3 µM, […]",18.41%
CCn1ccc(CN(C)C(=O)CSc2nnc(N)s2)n1,Percent Effect,"30.3 µM, […]",54.38%
COc1ccnc(CN(C)C(=O)CSc2nnc(N)s2)c1,Percent Effect,"30.3 µM, […]",23.55%
COc1ccc(CN(C)C(=O)CSc2nnc(N)s2)c(OC)c1OC,Percent Effect,"30.3 µM, […]",28.05%
CC(C(=O)N1CCCCC1)N1CCN(c2ncc(Cl)cn2)CC1 (stereo not drawn),Percent Effect,"30.3 µM, […]",6.463%
Cc1cc(S(=O)(=O)N2CCC(S(C)(=O)=O)C2)ccc1F (stereo not drawn),Percent Effect,"30.3 µM, […]",24.83%
CS(=O)(=O)C1CCN(S(=O)(=O)c2ccc(F)c(F)c2)C1 (stereo not drawn),Percent Effect,"30.3 µM, […]",54.9%
CS(=O)(=O)C1CCN(S(=O)(=O)c2ccc(F)c(F)c2)CC1,Percent Effect,"30.3 µM, […]",-2.266%
O=C(NCc1ccccn1)N1CC=C(c2ccccc2)CC1,Percent Effect,"30.3 µM, […]",1.233%
Cc1nc(N)nc(N2CCOc3ccc(CO)cc3C2)c1C,Percent Effect,"30.3 µM, […]",-5.312%
Cc1nc(CCN)cc(N2CCOc3ccc(Cl)cc3C2)n1,Percent Effect,"30.3 µM, […]",63.66%
Cc1nc(C2CCN(C)CC2)cc(N2CCOc3ccc(Cl)cc3C2)n1,Percent Effect,"30.3 µM, […]",85.22%
Cc1nc(CCN)cc(N2CCC(O)(c3ccc(Cl)cc3)CC2)n1,Percent Effect,"30.3 µM, […]",77.75%
Cc1nc(CN)cc(N2CCC(O)(c3ccc(Cl)cc3)CC2)n1,Percent Effect,"30.3 µM, […]",-13.57%
COc1ccc(C(=O)N2CCN(c3cc(CCN)nc(C)n3)CC2)cc1,Percent Effect,"30.3 µM, […]",0.4639%
CCN(C)CC(=O)N1CCC(c2cc(N3CCOCC3)nc(C)n2)CC1,Percent Effect,"30.3 µM, […]",-5.475%
Cc1nc(CCN)cc(N2CCC(O)(c3ccccc3)C2)n1 (stereo not drawn),Percent Effect,"30.3 µM, […]",11.63%
Cc1nc(C2CCNCC2)cc(N2CCOc3ccccc3C2)n1,Percent Effect,"30.3 µM, […]",38.29%
COc1cc2nc(NCCNS(C)(=O)=O)cc(C)c2cc1OC,Percent Effect,"30.3 µM, […]",-28.24%
O=C(O)C(F)(F)F.O=C(O)C(F)(F)F.c1csc(CN2CCCC3(COCCN(Cc4c[nH]nn4)C3)C2)c1 (stereo not drawn),Percent Effect,"30.3 µM, […]",14.23%
Cc1ccccc1C1(C(=O)N2CCOC(C)C2)CCOCC1 (stereo not drawn),Percent Effect,"30.3 µM, […]",-3.571%
Cc1nc(CN(C)C2CCN(Cc3ccc(C(N)=O)cc3)C2)no1 (stereo not drawn),Percent Effect,30 µM,31.74%
Cc1cccc(S(=O)(=O)NC(=O)CN(C)Cc2ccccc2)c1,Percent Effect,"30.3 µM, […]",14.38%
Cc1ccccc1[C@@H]1CN(Cc2ccc(C(F)(F)F)nc2)C[C@H]1C(=O)O,Percent Effect,"30.3 µM, […]",13.27%
Fc1ccc(OCCNC2CCN(Cc3ccccn3)CC2)c(F)c1,Percent Effect,"30.3 µM, […]",52.55%
N#Cc1ccc(NC2CCN(Cc3ccccn3)CC2)c(F)c1,Percent Effect,"30.3 µM, […]",-12.41%
Fc1ccc(OCCNC2CCN(Cc3ccncc3)CC2)c(F)c1,Percent Effect,"30.3 µM, […]",39.31%

# — ChEMBL document CHEMBL3988442, “University of Dundee, Small-Polar-MMV Screening Library” (2021)
